Screens as filed in PubChem BioAssay.
FMDV inh – antivirals against foot and mouth disease virus; Potency, µM (titrated, usually from 57.9 µM), inactives show at the highest dose activity change, negative = inhibition, usual class: inhibitors; 1.2% of 410,000 active; FMDV antiviral cell-based qHTS; calls by dose curve; tested in HEK293T cells; also: read-out not given here; potency is read from the fitted curve at half-maximal effect; nearly all actives have a fitted effect of over 45% in size
HCV inhibitor – HCV inhibition; Huh7.5.1 HCVcc-Cre infection, luciferase reporter, 44 h; Potency, µM (top dose mostly 41.8 µM), inactives show at the highest dose activity change, negative = inhibition, usual class: inhibitors; 3.4% of 340,000 active; active = well fitted inhibition curve with a large enough effect; inconclusive = small, poorly fitted or top-dose-only effect, or another doubt; inactive = no such curve, though single readings can be large or run the other way; also: potency is read from the fitted curve at half-maximal effect
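Infectious HCV cell culture screen: compound-treated cells (1,000/well, pre-plated 4 h) are infected with HCVcc-Cre at roughly 0.5 moi and grown 44 h. Infection is quantified by luciferase signal after 15 min substrate incubation at room temperature.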
HCMV antiviral – human cytomegalovirus inhibition | HFF cells, HCMV-luciferase reporter, 72 h; active compounds read low | activity change, negative = inhibition, % at 57.5 µM | 4.5% of 410,000 active; in the data active = activity change below about -60%; inconclusive = no clear call, values can overlap the other calls; inactive = above about -39%
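After 16 h attachment at 37C, HFF cells received test compound and HCMV-luciferase (1 PFU/cell); reporter luminescence read 72 h later, data normalized against buffer-only and known inhibitor Salinomycin.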
Marburg entry inh – Marburg virus entry inhibition | Marburg virus pseudotyped entry inhibition, cell reporter | Potency, µM (doses to about 37.8 µM), inactives show at the highest dose activity change, negative = inhibition, hits mostly inhibitors | 1.8% of 300,000 active | AID 540276; calls by dose curve; tested in HEK293 cells; also: potency is read from the fitted curve at half-maximal effect
Lassa entry inh – Lassa virus entry inhibition; Potency, µM (top dose mostly 37.9 µM), without a hit: top-dose activity change, negative = inhibition, hits mostly inhibitors; Lassa virus pseudotype entry inhibition, cell reporter; AID 540256; 1.2% of 300,000 active; calls by dose curve; tested in HEK293 cells; also: potency is read from the fitted curve at half-maximal effect; nearly all actives have a fitted effect of over 50% in size
Numbers without * were called inactive; u = inconclusive; x = no result given; ! = not active in a repeat; [ ] = another dose, or the depositor's remark. This is a sample that favours compounds with a hit; in the whole collection about 7.9% have one here. % is scaled to controls: 0 for no effect and ±100 for the full control effect.

SMILES	FMDV inh	HCV inhibitor	HCMV antiviral	Marburg entry inh	Lassa entry inh
NC1=NC(=Nc2ccc(Br)cc2)c2ccccc21	4.5%	u	-61.2*	7.08µM*	u
Cc1cc(Br)ccc1OCCCCN1CCCCC1	-16.5%	10µM*	-35.6	u	-7.7%
CC1=C(C(=O)OC2CCCCC2)C(c2cccc([N+](=O)[O-])c2)NC(=O)N1 (centres undefined)	-11.9%	11.2µM*	-1.5	x	x
COc1ccc(N2CCN(CCS(=O)(=O)c3cc(Cl)ccc3Cl)CC2)cc1	-20.7%	-20.1%	u	x	x
C=C(C)CNC(=S)N=Nc1c(O)[nH]c2ccc([N+](=O)[O-])cc12	-18.0%	25.1µM*	-15.3	-15.8%[46.1 µM]	-23.6%
COCCCNC(=O)CSc1c2c(nc3ccc(Cl)cc13)CCCC2	28.2µM*	u	71.6	u	u
Cc1ccc(NC(=O)CSc2nc(-c3ccccc3Cl)nc3cc(=O)[nH]n23)c(C)c1	-14.9%	x	-13.8	x	4.0%[46.1 µM]
COc1cccc(NC(=O)CSC2=C(C#N)C(c3ccco3)C3=C(CCCC3=O)N2)c1 (centres undefined)	13.9%	u	46.0	-7.1%	12.6µM*
COC(=O)c1c(C)oc2ccc(N(C(=O)c3ccncc3)S(=O)(=O)c3ccc(C)cc3)cc12	-18.1%	u	x	3.16µM*	-17.9%
COc1cccc2cc(C(C)N(CCCN3CCOCC3)C(=S)Nc3cccc(C)c3)oc12 (centres undefined)	-16.1%	1.8%	-13.4	10µM*	u
CCOc1ccc(NC(=O)[C@@H](c2ccccc2)N2Cc3ccccc3C2=O)cc1	5.6%	x	-3.7	2.6%[46.1 µM]	25.7%[46.1 µM]
CSc1nc2c(c(=O)[nH]c(=O)n2C)n1Cc1ccccc1Cl	u	-12.2%	-2.5	x	x
COc1ccc(Nc2nc(-c3cccs3)nc3ccccc23)c(OC)c1	-14.9%	11.2µM*	-33.3	u	u
Cc1ccc(SCC(=O)OCC(=O)N(CC(C)C)c2c(N)n(Cc3ccccc3)c(=O)[nH]c2=O)c(C)c1	-23.2%	10µM*	-11.3	u	u
COc1ccccc1Nc1nnc(SCC2CCCCO2)s1 (centres undefined)	-48.3%	7.94µM*	89.7	7.08µM*	x
O=C(C=C1SCCS1)/C=C/c1ccco1	u	29.1%	64.4	u	11.2µM*
C[C@@H]1CN([C@@H](C)CO)C(=O)c2cccc(NC(=O)Nc3ccc4c(c3)OCO4)c2O[C@H]1CN(C)S(=O)(=O)c1cn(C)cn1	-12.6%	24.0%	-4.0	x	x
CCOc1ccc(N(C)S(=O)(=O)c2cc(-c3cc(C)no3)ccc2C(C)C)cc1	-25.7%	u	u	x	x
Cc1[nH]c2ccc(C(=O)NCCCN3CCN(C)CC3)cc2c1C	-25.9%	2.6%	16.5	x	x
COc1cc(/C=C/C(=O)c2ccc([N+](=O)[O-])o2)ccc1O	u	u	-77.0*	x	x
Nc1cc(S(=O)(=O)Nc2ccccc2Cl)ccc1N1CCCCC1	23.0%	6.31µM*	u	x	x
CCC1CC(/C(C)=N/NC(N)=O)OC1=O (centres undefined)	-6.5%	3.9%	3.8	6.3%	-11.7%
COc1ccccc1N/C=C/c1onc(C)c1[N+](=O)[O-]	u	-0.4%	-5.4	x	x
C/C(=N\NC(N)=S)C1C2C3CC4C5CC(C42)C1C53 (centres undefined)	-7.9%	u	-62.4*	u	-9.6%[46.1 µM]
CCc1ccc(S(=O)(=O)N(C(C)=O)c2ccc3oc4c(c3c2)CCCC4)cc1	-16.6%	x	-91.6*	0.8%[46.1 µM]	6.6%[46.1 µM]
SMILES	FMDV inh	HCV inhibitor	HCMV antiviral	Marburg entry inh	Lassa entry inh
Cc1cc(C)n(-c2nc3sc4c(c3c(=O)[nH]2)CCCC4)n1	x	x	x	0.0%	x
COc1ccc(NS(=O)(=O)c2ccc(N3CCOCC3)c(NC(=O)C(C)C)c2)cc1	-3.2%	-8.7%	u	u	-28.1%
C[C@@H](NC(=O)C1(c2ccccc2)CCN(C(=O)OC(C)(C)C)CC1)C(=O)N[C@@H](C(=O)O)c1ccccc1	-7.2%	18.0%	-7.3	x	x
Cc1ccc(NC(=O)CNc2ccccc2CN(C)C2CCCCC2)cc1	-10.9%	-20.7%	u	x	x
COc1cc(/C=C2/SC(=O)NC2=O)ccc1Oc1ccc([N+](=O)[O-])cc1[N+](=O)[O-]	u	-7.4%	-35.2	0.8%	x
CCN(CC)CCCNC(=O)CSc1c2c(nc3cc(Cl)ccc13)CCCC2	31.6µM*	10µM*	-107.0*!	u	u
CCSC1=C(C#N)C(c2ccc(Cl)cc2)C2=C(CCCC2=O)N1 (centres undefined)	-21.1%	25.1µM*	-9.9	u	-25.7%
Cc1cc(C)n(-c2nc(NCCCN(C)C)c3c4c(sc3n2)CCCC4)n1	19.0%	u	-97.9*	u	u
CC1CN(CC(=O)c2ccccc2Cl)CC(C)O1 (centres undefined)	5.8%	8.0%	-61.4*	-0.7%[46.1 µM]	-11.1%[46.1 µM]
C=CC(=O)Nc1cc2c(Nc3ccc(F)c(Cl)c3)ncnc2cc1OCCCN1CCOCC1	x	x	-19.2	x	x
CC(=O)OC[C@H]1O[C@H](CC=NO[C@H](C)c2cn([C@H](CO)Cc3ccccc3)nn2)C=C[C@@H]1OC(C)=O	x	x	x	13.0%[14.2 µM]	-20.8%[14.3 µM]
CC(=O)N1CCN(c2nc(-c3cccs3)nc3ccccc23)CC1	-12.8%	11.2µM*	15.4	u	u
COc1cc(CC(=O)OCC(=O)c2ccc3c(c2)OCCO3)cc(OC)c1OC	-12.5%	u	-71.3*	u	u
CCO[C@@H]1OC(C(=O)NCc2nc3ccccc3[nH]2)=C[C@H](C2CC2)[C@H]1CCCO	-17.1%	u	0.4	x	x
CC(C)CN(C(=O)CN1CC=C(c2ccccc2)CC1)c1c(N)n(CC(C)C)c(=O)[nH]c1=O	-5.4%	3.55µM*	-38.8	-10.6%	-1.5%[46.1 µM]
c1ccc2c[n+](CCCCCCCCCC[n+]3ccc4ccccc4c3)ccc2c1	x	x	-80.6*	x	x
Cc1cc(NC(=O)CSc2nc3sc4c(c3c(=O)n2C)CCCC4)no1	-5.2%	-2.7%	5.4	-8.6%	2.9%
COc1ccc(CC(=O)N2CC(=O)Nc3ccc(F)cc3C2c2ccccc2)cc1 (centres undefined)	-7.3%	x	1.8	-17.6%[46.1 µM]	-12.5%[46.1 µM]
Cc1cc(C)n(-c2nc(NCCN(C)C)c3c4c(sc3n2)CCCC4)n1	u	u	-81.8*	u	u
CCc1ccc2oc(C(=O)NCc3ccccc3)cc(=O)c2c1	7.4%	x	-2.7	u	17.3%[46.1 µM]
COc1cccc2cc(C(C)N(CCCN3CCOCC3)C(=S)Nc3cc(C)cc(C)c3)oc12 (centres undefined)	-19.8%	-14.3%	0.0	u	-21.2%[46.1 µM]
CCc1ccc(Oc2c(C(F)(F)F)oc3c(CN4CCN(CC)CC4)c(O)ccc3c2=O)cc1	-19.6%	x	-28.9	u	-23.8%[46.1 µM]
CC1(C)SC(=S)N(/N=C/c2ccccc2)C1N(O)C(=O)Nc1ccc([N+](=O)[O-])cc1 (centres undefined)	4.3%	u	-25.8	17.8µM*	0.0%
COC(=O)c1ccc2nc(-c3ccc4c(c3)OCO4)cn2c1	0.0%	0.8%	-8.7	u	2µM*
COc1ccc(NS(=O)(=O)c2ccc(N3CCCCC3)c(N)c2)cc1	-8.1%	2.82µM*	u	x	x
COc1ccccc1C(=O)COC(=O)Cc1ccccc1F	69.3%	-13.6%	-36.6	19.1%	0.7%
COc1cc(OC)c(C(=O)c2ccccc2[N+](=O)[O-])c(OC)c1	-4.6%	x	-26.7	x	x
Cc1ccc(C2N3CC4(C)CN2CC(c2ccccc2)(C3)C4=O)cc1 (centres undefined)	-0.4%	x	-1.4	3.0%[46.1 µM]	-17.4%[46.1 µM]
CCOC(=O)[C@@H]1[C@H]2COc3ccc(Br)cc3[C@H]2N2C(=O)N(c3ccc(Br)cc3)C(=O)[C@]12C	-16.9%	31.6µM*	x	x	x
